Source: PubChem BioAssay (National Center for Advancing Translational Sciences (NCATS))
In the library only some 2.5% were active in any assay of this set; here they are far more common.
D2 PAM-1: positively modulates the human D2 dopamine receptor allosterically; P14416; HEK293 T-REx D2, calcium flux, EC20 dopamine potentiation; potentiation, % at 10 µM; hit rate 0.34% among 340,000; AID 485347;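 active means potentiation over 3 SD above the plate norm, cut at about 30% in these data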
Target sequence (P14416 whole entry, looked up): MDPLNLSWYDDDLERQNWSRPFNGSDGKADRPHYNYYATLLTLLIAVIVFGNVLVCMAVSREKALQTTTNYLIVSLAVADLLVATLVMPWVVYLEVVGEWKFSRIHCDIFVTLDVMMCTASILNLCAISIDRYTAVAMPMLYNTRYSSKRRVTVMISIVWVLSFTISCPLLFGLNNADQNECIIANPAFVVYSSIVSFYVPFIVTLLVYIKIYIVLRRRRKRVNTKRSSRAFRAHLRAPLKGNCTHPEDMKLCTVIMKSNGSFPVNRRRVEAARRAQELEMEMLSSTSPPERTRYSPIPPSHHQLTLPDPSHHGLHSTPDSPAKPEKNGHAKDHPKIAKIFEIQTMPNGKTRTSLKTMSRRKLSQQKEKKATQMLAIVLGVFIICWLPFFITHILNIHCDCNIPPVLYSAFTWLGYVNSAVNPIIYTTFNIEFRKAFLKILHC
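Potentiation of an EC20 dopamine calcium response is measured in a force-coupled, tetracycline-inducible Hek293 Trex D2 line. Compound-only kinetic reads over 180 s flag agonists before dopamine addition.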
D2 antag: antagonizes the human D2 dopamine receptor. inhibition, % at 10 µM. hit rate 2% among 340,000. P14416. HEK293 TREx D2 cells, calcium flux, dopamine EC80; in the data active means inhibition above about 30%; inactive means below that, where a call was filed
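In this primary screen, negative modulation is detected by tracking calcium flux after an EC80 dopamine challenge in inducible HEK293 T-REx D2 cells preexposed to test compound for 180 s.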
D2 ag-1: agonists of human D2 dopamine receptor (beta-arrestin); DiscoveRx PathHunter D2 beta-arrestin, luminescence, 90 min; 100% = 57 uM dopamine signal; activation, % (test concentration not listed); hit rate 0.084% among 360,000; AID 624465; in the data active means activation above about 40%; inconclusive means between about 15% and that limit
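DiscoveRx PathHunter D2 beta-arrestin cells (2,100/well) attached overnight, then compound-stimulated 90 min at 37 C in HBSS/10 mM HEPES/0.1% Tween-20 buffer; beta-galactosidase complementation read by luminescence after 1 h at ambient temperature. Dopamine 57 uM final (EC100) as control.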
Anesthetic bind: candidate novel general anesthetic via apoferritin binding; P02791; apoferritin/1-aminoanthracene competitive binding, fluorescence; Potency, µM (titrated, usually from 77.5 µM), most hits filed as inhibitors; hit rate 0.074% among 350,000; AID 485281; active means well fitted inhibition curve with a large enough effect; inconclusive means small, poorly fitted or top-dose-only effect; inactive means no such curve, though single readings can be large or run the other way; further: nearly all actives have a fitted effect of over 20% in size
Target sequence (P02791 2-175 limits assumed): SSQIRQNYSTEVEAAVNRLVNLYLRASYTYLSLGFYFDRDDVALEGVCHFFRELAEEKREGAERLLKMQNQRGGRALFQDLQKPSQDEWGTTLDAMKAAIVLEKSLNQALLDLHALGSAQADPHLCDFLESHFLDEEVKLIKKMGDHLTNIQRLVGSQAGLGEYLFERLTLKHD
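Horse-spleen apoferritin (10 uM) was mixed with 50% saturated 1-aminoanthracene in PBS, exposed to compounds for 10 min at room temperature, and read for fluorescence (ex 380 nm, em 535 nm). Competitive displacement was fitted with a four-parameter Hill equation.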
D2 PAM-2: positive allosteric modulators of human D2 dopamine receptor. P14416. DiscoveRx D2 beta-arrestin cells, luminescence, 90 min; 100% = 57 uM dopamine signal. hit rate 0.23% among 360,000. potentiation, % (concentration not given with the values); in the data active means potentiation above about 50%; inconclusive means mostly about 30% to 49%
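PathHunter beta-arrestin assay in DiscoveRx D2 cells. Compounds were added with an EC20 of dopamine (50 nM final) for 90 min at 37 deg C. Luminescence was read 1 h after detection reagent, with 57 uM dopamine as the EC100 control.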
D2 ag-2: D2 dopamine receptor (human) agonism | activation, % at 2 µM | P14416 | hit rate 0.53% among 340,000 | HEK293 T-REx D2 cells, calcium flux agonist mode | AID 485358;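 active means activation over 3 SD above normal in the single-dose calcium agonist read, cut at about 30% in these data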
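Tetracycline-induced HEK293 Trex cells with D2 receptor force-coupled to calcium signaling, plated overnight at 30 C and loaded with no-wash calcium dye. Calcium flux read kinetically for 180 s after compound addition; responses flag agonists.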
Large screens that a line does not name were inactive.

CCOC(=O)N1CCN(C(=O)c2ccc(OCC)c(OCC)c2)CC1	D2 antag 32.7
COc1ccc(NC(=O)c2cc(-c3cccnc3)nc3ccc(C)cc23)cc1OC	none
CCC(NS(=O)(=O)c1ccc(C)cc1)C(=O)N1CCC2(O)CCCCC2C1 (stereo unspecified)	D2 PAM-1 38.6
CCCc1cc(=O)oc2c3c(cc(OCC(=O)N[C@@H](CSC)C(=O)O)c12)OC(C)(C)CC3	none
O=C(NCc1ccccc1)C(=O)Nc1nc(C23CC4CC(CC(C4)C2)C3)cs1	D2 antag 32
CCOC(=O)c1c(NC(=O)CSc2ncn[nH]2)sc(C(=O)NC)c1C	none
COCCn1cnc2c1c(=O)n(Cc1ccccc1C#N)c(=O)n2Cc1ccccc1	D2 PAM-1 36.2
O=C1CN(C(=O)COC(=O)c2ccc([N+](=O)[O-])s2)c2ccccc2N1	D2 ag-1 inconclusive, D2 PAM-2 69 (no result: D2 PAM-1, D2 antag, Anesthetic bind, D2 ag-2)
O=C(CN1CCc2ccccc2C1)N1CCN(S(=O)(=O)c2ccccc2)CC1	D2 ag-2 35
COc1ccc(NC(=O)COc2ccc(C(=O)NC3CCCc4ccccc43)cc2OC)cc1 (stereo unspecified)	D2 PAM-1 35.9
COc1ccccc1C(=O)Oc1cc(N)n(S(=O)(=O)c2ccc(C)cc2)n1	Anesthetic bind inconclusive
CC1CCCCC1NC(=O)CN1CCN(Cc2ccccc2Cl)C1=O (stereo unspecified)	none
Cc1noc(C)c1CSc1ccccc1C(=O)OC(C)C(N)=O (stereo unspecified)	none
Cc1ccc(CNC(=O)c2ccc(N3CCC4(CC3)CC(c3ccccc3)=NO4)c([N+](=O)[O-])c2)cc1	D2 antag 45.2
CSCCC(NC(=O)c1ccc([N+](=O)[O-])cc1Cl)C(=O)OCC(=O)NCC(F)(F)F (stereo unspecified)	none
CN(/N=C/c1ccc(C(C)(C)C)cc1)C1=NCCN1	none
CN(c1ccccc1)S(=O)(=O)CS(=O)(=O)N(C)c1ccccc1	none (no result: D2 PAM-1, D2 antag, Anesthetic bind, D2 ag-2)
CCOc1ccc(OCC(O)CN2CCc3ccccc3C2)cc1 (stereo unspecified)	D2 antag 50.1
COc1ccc(OC)c(CCNC(=O)C2CCN(c3ncnc4c3nc3n4CCCCC3)CC2)c1	none
C=CCN1C(=O)CN=C1Nc1ccc(F)cc1	D2 antag 54.3
Cc1ccc(S(=O)(=O)CC(=O)c2ccc(C)c([N+](=O)[O-])c2)cc1	D2 antag 79
CCCCn1c(N)c(NCCC(C)C)c(=O)[nH]c1=O	none
Cc1c(CN(C)Cc2cn(C)nc2-c2ccccc2F)[nH]c2ccccc12	none
O=S(=O)(c1ccccc1)N1CCN(C(=S)NCCc2ccccc2)CC1	D2 antag 38.4
O=C(CBr)c1ccc([N+](=O)[O-])c(CS(=O)(=O)c2ccc(Cl)cc2)c1	D2 ag-1 54
COCCNc1ncnc2c1cnn2Cc1ccccc1Cl	none
CCOCC(=O)Nc1ccc(Br)c(C)c1	none
Cc1cc(NCCCO)n2c(nc3ccccc32)c1C#N	none (no result: D2 PAM-1, D2 antag, D2 ag-2)
CC(C)(C)OC(=O)N1CCNc2ccccc2C1	D2 antag 30.5
O=C(Nc1ncccn1)c1ccc([N+](=O)[O-])cc1	none (no result: D2 PAM-1, D2 antag, D2 ag-2)
CC1=C(n2nnc([N+](=O)[O-])n2)C(c2cccnc2)C(C#N)=C(N)O1 (stereo unspecified)	D2 ag-1 inconclusive, D2 PAM-2 110.3
CCOC(=O)c1oc2cccc(O)c2c1C	none
COc1ccc(N2CCN(C(CNS(=O)(=O)c3cccs3)c3cccnc3)CC2)cc1 (stereo unspecified)	none
O=C(OCC(=O)N1CCCc2ccccc21)c1ccc(S(=O)(=O)C(F)F)cc1	D2 antag 42 (no result: Anesthetic bind)
O=S(=O)(c1ccc(OCC(O)CN2CCCC2)cc1)N1CCOCC1 (stereo unspecified)	none
Cc1ccc(C(=O)NN2C(=O)c3ccc(S(=O)(=O)c4ccc(C(=O)O)cc4)cc3C2=O)cc1	D2 antag 62.6
CCN(Cc1ccccc1)S(=O)(=O)c1cc(Br)cc2c1N(C(=O)C1CC1)CC2	none (no result: D2 antag, D2 ag-1, D2 PAM-2)
O=C(/C=C/c1cccc(F)c1)NC1CCN(Cc2ccccc2)CC1	D2 antag 56.4
CC(=O)Nc1ccc(N=Cc2ccc(OCc3ccccc3)cc2)cc1	Anesthetic bind inconclusive
CC(NC(=O)c1cc([N+](=O)[O-])cc([N+](=O)[O-])c1)c1ccc(-n2ccnc2)cc1 (stereo unspecified)	none
Cc1ccc[n+](CC(=O)Nc2cccc([N+](=O)[O-])c2)c1	D2 antag 31.6
C/C=C(\C)C(=O)OC1[C@H](OC(C)=O)C2(CO)C(CC1(C)C)C1=CCC3C4(C)CCC(O[C@@H]5O[C@H](C(=O)O)[C@@H](O[C@@H]6O[C@H](CO)[C@@H](O)[C@H](O)[C@H]6O)[C@H](O)[C@H]5O[C@H]5O[C@H](CO)[C@@H](O)[C@H](O)[C@H]5O)[C@](C)(CO)C4CCC3(C)[C@]1(C)C[C@H]2O (stereo partly specified)	D2 ag-1 41.1 (no result: D2 PAM-1, D2 antag, Anesthetic bind, D2 ag-2)
CCOc1ccccc1/C=N/NC(=O)c1nnn(-c2nonc2N)c1CN1CCC(C)CC1	none (no result: D2 PAM-1, D2 antag, D2 ag-2)
Cc1ccc(-n2nnnc2SCc2ccc(C(=O)O)cc2)cc1C	D2 antag 30.3
CC(C)[C@H](NC(=O)[C@@H]1CSC2c3ccccc3C(=O)N21)C(=O)NC1CCCC1 (stereo partly specified)	none
Cc1cc(C)nc(NC(C)(C)C(=O)O)n1	D2 antag 32
COc1ccccc1N1CCN(CC(=O)Nc2cc(F)ccc2C)CC1	D2 antag 86
COc1cccc(CN(C)C(=O)c2cccc(S(=O)(=O)Nc3cccc(C)c3)c2)c1OC	none (no result: D2 PAM-1, D2 antag, Anesthetic bind, D2 ag-2)
N#Cc1cc(C(=O)c2cc(F)ccc2O)cn(-c2nccs2)c1=O	D2 antag 34, D2 ag-2 116
CCOc1ccc(N2C(=O)CC(NC3CCCCNC3=O)C2=O)cc1 (stereo unspecified)	D2 antag 45
COc1cc(C(=O)Nc2ccc3nc4n(c(=O)c3c2)CCCC4)ccc1Br	none
O=C(c1ccccc1)N1CCN(CC(O)COc2ccc(Br)cc2)CC1 (stereo unspecified)	none
Cc1ccc(COc2ccccc2-c2cc(C(=O)N/N=C/c3cccnc3)[nH]n2)cc1	none
S=C(NC12CC3CC(CC(C3)C1)C2)N1CCOCC1	none
CC12CCC(=O)N1C(C(=O)N1CCN(c3cccc(Cl)c3)CC1)CS2 (stereo unspecified)	D2 antag 70.7 (no result: Anesthetic bind)
CNC(=O)c1c(NC(=O)c2ccco2)sc(C)c1C	none (no result: Anesthetic bind)
O=C(O)c1ccc2nc3c(nc2c1)-c1ccccc1C3=O	D2 antag 34.1
CC12CCC(=O)N1C(C(=O)N1CCN(c3ccccc3)CC1)CS2 (stereo unspecified)	none (no result: Anesthetic bind)
CC(C)CC(NS(=O)(=O)c1ccccc1)C(=O)O (stereo unspecified)	none
COc1ccc(CN2C3CCC2CC(NC(=O)c2cccc(F)c2)C3)cc1 (stereo unspecified)	D2 antag 81.3
CCOc1cccc(OCCOc2ccc(C(=O)c3ccccc3)cc2)c1	none
COc1cc(NC(=O)c2noc3c2CCCC3)c(OC)cc1Cl	none (no result: D2 PAM-1, D2 antag, D2 ag-2)
O=C(COC(=O)c1cccnc1Cl)c1cccc(Cl)c1	D2 antag 69, Anesthetic bind inconclusive
